# From the supplement of paper PMC8728848
# About 410 targets per protein were measured; listed, in parts, are those with the strongest signals and a random draw of the rest.
# B1: HPAIIITrx (Helix pomatia), Q1KM18 (protein)
# chain: MLFVTIISLGLLAIVHGQCALKTIAFSAAIDREQTFDANQVVIYDIVITNHGNAYDNSTGLFTAPVDGMYSFQLNLLTIKEKEGWLELVHNGQLKVSVYAKQDSTYDSSSNSVIIKMKEGDRVNVRAHKKSGLFGRDDELYNTFSGHFLSGL
# How the values were obtained:
# Assay in all cases: glycan array binding signal (z-score within array); higher = stronger binding
# Settings in all cases: glycan notation: IUPAC condensed, linker removed
# [1] = target: GalNAc(a1-3)GalNAc(b1-3)Gal(a1-4)Gal(b1-4)Glc
# Procedure, shortened: (§1)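 Arrays were curated from the Consortium for Functional Glycomics database, 3228 in total, and kept only where the protein sequence was available. Binding is expressed as a within-array Z-score. This score was averaged across arrays of the same protein sequence at different concentrations or buffers and across linkers, and negative values can be read as non-binding.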
# [2] = target: GalNAc(a1-3)GalNAc(b1-3)Gal(a1-4)Gal(b1-4)GlcNAc
# Procedure, shortened: as §1
# GalNAc(b1-3)GalNAc = target: GalNAc(b1-3)GalNAc
# Procedure, shortened: as §1
# Glc(b1-4)Glc = target: Glc(b1-4)Glc
# Procedure, shortened: as §1
# GlcA(b1-6)Gal = target: GlcA(b1-6)Gal
# Procedure, shortened: as §1
# [3] = target: GlcNAc(a1-3)Gal(b1-4)GlcNAc
# Procedure, shortened: as §1
# [4] = target: GlcNAc(a1-4)Gal(b1-4)GlcNAc(b1-3)Gal(b1-4)GlcNAc
# Procedure, shortened: as §1
# [5] = target: GlcNAc(a1-4)Gal(b1-4)GlcNAc(b1-3)Gal(b1-4)GlcNAc(b1-3)Gal(b1-4)GlcNAc
# Procedure, shortened: as §1
# [6] = target: GlcNAc(a1-6)Gal(b1-4)GlcNAc
# Procedure, shortened: as §1
# [7] = target: GlcNAc(b1-3)Gal(b1-4)GlcNAc(b1-3)Gal(b1-4)GlcNAc(b1-2)Man(a1-3)[GlcNAc(b1-3)Gal(b1-4)GlcNAc(b1-3)Gal(b1-4)GlcNAc(b1-2)Man(a1-6)]Man(b1-4)GlcNAc(b1-4)[Fuc(a1-6)]GlcNAc
# Procedure, shortened: as §1
# Kdn(a2-3)Gal(b1-3)GalNAc = target: Kdn(a2-3)Gal(b1-3)GalNAc
# Procedure, shortened: as §1
# Kdn(a2-3)Gal(b1-4)Glc = target: Kdn(a2-3)Gal(b1-4)Glc
# Procedure, shortened: as §1
# Kdn(a2-6)Gal(b1-4)GlcNAc = target: Kdn(a2-6)Gal(b1-4)GlcNAc
# Procedure, shortened: as §1
# Man(a1-2)Man(a1-3)Man = target: Man(a1-2)Man(a1-3)Man
# Procedure, shortened: as §1
# [8] = target: Neu5Ac(a2-3)Gal(b1-4)GlcNAc6S
# Procedure, shortened: as §1
# [9] = target: Neu5Ac(a2-3)Gal(b1-4)[Fuc(a1-3)]GlcNAc(b1-3)Gal(b1-4)[Fuc(a1-3)]GlcNAc(b1-3)Gal(b1-4)[Fuc(a1-3)]GlcNAc
# Procedure, shortened: as §1
# [10] = target: Neu5Ac(a2-6)Gal(b1-4)GlcNAc(b1-2)Man(a1-3)[Man(a1-6)]Man(b1-4)GlcNAc(b1-4)GlcNAc
# Procedure, shortened: as §1
# [11] = target: Neu5Ac(a2-6)Gal(b1-4)GlcNAc(b1-2)Man(a1-6)Man(b1-4)GlcNAc(b1-4)GlcNAc
# Procedure, shortened: as §1
# [12] = target: Neu5Ac(a2-6)Gal(b1-4)GlcNAc(b1-2)Man(a1-6)[GlcNAc(b1-2)Man(a1-3)]Man(b1-4)GlcNAc(b1-4)GlcNAc
# Procedure, shortened: as §1
# [13] = target: Neu5Ac(a2-6)Gal(b1-4)GlcNAc(b1-3)Gal(b1-4)GlcNAc(b1-6)[Gal(b1-3)]GalNAc
# Procedure, shortened: as §1
# [14] = target: Neu5Ac(a2-6)Gal(b1-4)GlcNAc(b1-3)Gal(b1-4)[Fuc(a1-3)]GlcNAc(b1-3)Gal(b1-4)[Fuc(a1-3)]GlcNAc
# Procedure, shortened: as §1
# [15] = target: Neu5Ac(a2-6)Gal(b1-4)GlcNAc(b1-3)[Neu5Ac(a2-6)Gal(b1-4)GlcNAc(b1-6)]GalNAc
# Procedure, shortened: as §1
# [16] = target: Neu5Ac(a2-6)Gal(b1-4)GlcNAc(b1-6)[Gal(b1-3)]GalNAc
# Procedure, shortened: as §1
# [17] = target: Neu5Ac(a2-6)GalNAc(b1-4)GlcNAc6S
# Procedure, shortened: as §1
# [18] = target: Neu5Ac(a2-8)Neu5Ac(a2-3)Gal(b1-3)GalNAc(b1-4)[Neu5Ac(a2-8)Neu5Ac(a2-3)]Gal(b1-4)Glc
# Procedure, shortened: as §1
# Neu5Gc(a2-3)Gal(b1-4)Glc = target: Neu5Gc(a2-3)Gal(b1-4)Glc
# Procedure, shortened: as §1
binder,measurement,setting,value
B1,glycan array binding signal (z-score),[1],5.39
same,glycan array binding signal (z-score),[2],4.56
same,glycan array binding signal (z-score),GalNAc(b1-3)GalNAc,-0.254
same,glycan array binding signal (z-score),Glc(b1-4)Glc,-0.122
same,glycan array binding signal (z-score),GlcA(b1-6)Gal,-0.196
same,glycan array binding signal (z-score),[3],0.416
same,glycan array binding signal (z-score),[4],1.69
same,glycan array binding signal (z-score),[5],2.06
same,glycan array binding signal (z-score),[6],-0.341
same,glycan array binding signal (z-score),[7],-0.228
same,glycan array binding signal (z-score),Kdn(a2-3)Gal(b1-3)GalNAc,-0.152
same,glycan array binding signal (z-score),Kdn(a2-3)Gal(b1-4)Glc,0.214
same,glycan array binding signal (z-score),Kdn(a2-6)Gal(b1-4)GlcNAc,-0.263
same,glycan array binding signal (z-score),Man(a1-2)Man(a1-3)Man,-0.321
same,glycan array binding signal (z-score),[8],-0.337
same,glycan array binding signal (z-score),[9],0.089
same,glycan array binding signal (z-score),[10],-0.533
same,glycan array binding signal (z-score),[11],-0.31
same,glycan array binding signal (z-score),[12],-0.492
same,glycan array binding signal (z-score),[13],-0.292
same,glycan array binding signal (z-score),[14],-0.392
same,glycan array binding signal (z-score),[15],-0.408
same,glycan array binding signal (z-score),[16],-0.3
same,glycan array binding signal (z-score),[17],-0.278
same,glycan array binding signal (z-score),[18],-0.38
same,glycan array binding signal (z-score),Neu5Gc(a2-3)Gal(b1-4)Glc,-0.237
